Screens as filed in PubChem BioAssay.
Compounds with a hit are over-represented: about 0.52% of the library has one in this group of screens.
Sa helicase inh: inhibitors of S. aureus replicative helicase, primary screen, biochemical, fluorescence unwinding readout. inhibition, % (test concentration not listed). hit rate 0.05% among 120,000. AID 485395, 2010. replicative DNA helicase (DnaC/DnaB), Staphylococcus aureus. purified S. aureus helicase, fluorescence unwinding assay; in the data active = inhibition above about 25%, passing the limit was not always enough
Sa growth 42C: S. aureus growth inhibition at 42 and 30 °C, primary screen, LtaS inhibitor project, RN4220, two temperatures. OD600, 20 h, 42 °C; hits give low values. relative growth, % (concentration not given with the values). hit rate 0.53% among 170,000;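 active = relative growth at most 50% at the other temperature and 20+ points below 30 °C, or under 10% at both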
Numbers stand for hits; - = inactive; . = no result shown.

SMILES | Sa helicase inh | Sa growth 42C
Cc1ccc(/C(C#N)=C\c2cccs2)cc1 | - | -
C[C@H]1O[C@@H](n2cc(F)c(=O)[nH]c2=O)[C@H](O)[C@@H]1O | . | 1.1
O=C(c1ccc2ccccc2n1)n1nc2ccccc2n1 | - | -
CS(=O)(=O)NCCc1ccc(C(=O)O)s1 | - | -
Cc1ccc(-c2nc(I)ccc2O)cc1 | - | 9.1
O=C(Nc1ccccc1Cl)c1ccccc1O | - | -
Cc1ccc2oc(-c3ccccc3)cc(=NCCN(C)C)c2c1 | - | -
O=c1oc2ccccc2c(O)c1Cc1cc(Cl)c2cccnc2c1O | - | -
COC(=O)c1n[nH]n(-c2cc(Cl)cc(Cl)c2)c1=O | . | -
O=C(Nc1ccc([N+](=O)[O-])cc1Cl)c1cc(Cl)ccc1O | . | -0.6
OCCCc1cc(-c2ccccc2)n[nH]1 | . | -
CCC(C)N(C(=O)CSc1nc(N)c2c3c(sc2n1)CCCC3)C1CCS(=O)(=O)C1 (centres undefined) | - | -
COc1ccc(/C=C2\SC(=S)N(CCC(=O)N3CCN(C)CC3)C2=O)cc1 | - | .
CCc1ccc(OCc2ccc(C(=O)O)cc2)cc1 | - | -
CCCCCOc1ccc(C(=O)CCN2CCOCC2)cc1 | - | 13
O=S1(=O)C=C(Sc2nnnn2-c2ccccc2)c2ccccc21 | - | -1.7
CCN(CC)CC(O)COc1ccc(C(C)(C)CC)cc1C(C)(C)CC (centres undefined) | - | -0.7
COC(=O)c1cc(S(=O)(=O)N2CCN(c3cccc(C(F)(F)F)c3)CC2)cn1C | - | -
Cc1ccc(-n2sc3ccccc3c2=O)cc1 | - | 1.1
Cc1ccccc1OC(=O)c1cc(-c2ccc3c(c2)OCCO3)on1 | . | -
N#C/C(=C/c1ccc(Br)o1)c1ccc(C(=O)O)cc1 | - | -
O=C(COCC(=O)Nc1nc(-c2ccncc2)cs1)Nc1nc(-c2ccncc2)cs1 | - | -
O=c1cc(-c2ccc3c(c2)OCCO3)oc2ccc(F)cc12 | - | .
CCC(Sc1nc2c(c(=O)[nH]1)CCC2)C(=O)Nc1ccccc1F (centres undefined) | - | -
CN1c2ccccc2C(=O)NC1C1CC=CCC1 (centres undefined) | . | -
SMILES | Sa helicase inh | Sa growth 42C
O=C1CSCC(=O)N1c1ccc(Cl)cc1 | - | -
CC1COc2c(F)c(F)cc3c(=O)c(C(=O)O)cn1c23 (centres undefined) | - | .
Cc1oc2c(c1C(=O)NC(C)(C)C)C(=O)c1ccccc1C2=O | - | 5.7
CCOC(=O)c1c(C)cccc1NC(=O)c1cccs1 | . | -
Cc1cccc(OC(=O)c2cc(-c3ccc4c(c3)OCCO4)on2)c1C | . | 0.1
Cc1c(CCC(=O)N2CCOCC2)c(=O)oc2c(C)c(O)ccc12 | - | -
C[N+]1(CC(=O)OCCCC2CCCCC2)CCCCC1 | - | -
Ic1ccc(OCCCCn2ccnc2)cc1 | - | 1.3
O=S(=O)(Nc1cc(Sc2ncn[nH]2)c(O)c2ccccc12)c1cccs1 | - | -
N#C/C(=C/c1ccco1)c1ccc(Br)cc1 | - | 22
CCC(Sc1nncn2c1cc1sccc12)C(=O)Nc1ccccc1C (centres undefined) | - | -
CC(=O)N1C=Cc2ccccc2C1CC(=O)O (centres undefined) | - | -
Fc1ccc(Nc2nc(-c3ccncc3)nc3ccccc23)cc1 | - | -
COC(=O)c1cc2oc3ccccc3c2n1CC(=O)NCc1ccco1 | - | -
CCn1cc(C(=O)O)c(=O)c2cc(F)c(N3CCN(C(=S)NC(=O)c4c(-c5ccccc5)noc4C)CC3)cc21 | - | 2.0
CCCc1cc(=O)[nH]c(SCC(=O)N(CC(C)C)C2CCS(=O)(=O)C2)n1 (centres undefined) | - | -
CN1/C(=C2\C=NN(C)P2(=O)N2CCCCCC2)C(C)(C)c2ccccc21 (centres undefined) | - | -
CCc1cc(SCC(=O)C(C#N)c2nc(C)cs2)n2c(nc3ccccc32)c1C#N (centres undefined) | - | -
Cc1cccc(Nc2cc(=O)[nH]c(=O)[nH]2)c1 | - | -
Nc1ccn([C@@H]2O[C@H](CO)[C@@H](O)C2O)c(=O)n1 (some centres undefined) | . | -
O=C(Oc1ccccc1Cl)c1cc(-c2ccc3c(c2)OCCO3)on1 | . | -0.1
O=C(NCCc1ccc(Cl)cc1)c1ccc(CS(=O)Cc2cccc(Cl)c2)o1 (centres undefined) | . | 7.4
N#Cc1ccccc1Cn1c(=O)n(CCCC(=O)NC2CCN(Cc3ccccc3)CC2)c(=O)c2ccccc21 | - | -
CCn1c(CCNC(=O)C2(c3ccc(Cl)cc3)CCC2)nnc1SC | - | -
Cc1oc2c(c1C(=O)NC1CCCCC1)C(=O)c1ccccc1C2=O | - | 8.8
S=c1[nH]nc(-c2ccc3c(c2)OCO3)o1 | - | 35.9
N#CC1=C(CBr)NC(CBr)=C(C#N)C12CCCCC2 | 48 | -
CCc1ccc2oc(-c3ccccc3)cc(=NCc3cccnc3)c2c1 | 48.0 | -
CCc1c(C)sc2c1CCN(C(=O)Nc1cc(C)cc(C)c1)C2c1ccccc1 (centres undefined) | . | -
Cc1cc(C)cc(C(=O)NCC(c2ccc(N(C)C)cc2)N2CCCC2)c1 (centres undefined) | . | -
